In all, about 310,000 compounds went through this assay and about 14,000 (4.5%) showed an effect of 50% or more. Effects have a minus sign here. What follows is part of a selection rich in strong results, with near analogues and random picks from the rest.
target: human ether-à-go-go-related gene (hERG) potassium channel (human, UniProt Q12809); assay: primary screen, population patch clamp on CHO cells stably expressing hERG; higher = less effect of the substance
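Further: peak tail current of the secondary pulse compared with the same well before compound.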

human ether-à-go-go-related gene (hERG) potassium channel, sequence (Q12809 whole entry, looked up): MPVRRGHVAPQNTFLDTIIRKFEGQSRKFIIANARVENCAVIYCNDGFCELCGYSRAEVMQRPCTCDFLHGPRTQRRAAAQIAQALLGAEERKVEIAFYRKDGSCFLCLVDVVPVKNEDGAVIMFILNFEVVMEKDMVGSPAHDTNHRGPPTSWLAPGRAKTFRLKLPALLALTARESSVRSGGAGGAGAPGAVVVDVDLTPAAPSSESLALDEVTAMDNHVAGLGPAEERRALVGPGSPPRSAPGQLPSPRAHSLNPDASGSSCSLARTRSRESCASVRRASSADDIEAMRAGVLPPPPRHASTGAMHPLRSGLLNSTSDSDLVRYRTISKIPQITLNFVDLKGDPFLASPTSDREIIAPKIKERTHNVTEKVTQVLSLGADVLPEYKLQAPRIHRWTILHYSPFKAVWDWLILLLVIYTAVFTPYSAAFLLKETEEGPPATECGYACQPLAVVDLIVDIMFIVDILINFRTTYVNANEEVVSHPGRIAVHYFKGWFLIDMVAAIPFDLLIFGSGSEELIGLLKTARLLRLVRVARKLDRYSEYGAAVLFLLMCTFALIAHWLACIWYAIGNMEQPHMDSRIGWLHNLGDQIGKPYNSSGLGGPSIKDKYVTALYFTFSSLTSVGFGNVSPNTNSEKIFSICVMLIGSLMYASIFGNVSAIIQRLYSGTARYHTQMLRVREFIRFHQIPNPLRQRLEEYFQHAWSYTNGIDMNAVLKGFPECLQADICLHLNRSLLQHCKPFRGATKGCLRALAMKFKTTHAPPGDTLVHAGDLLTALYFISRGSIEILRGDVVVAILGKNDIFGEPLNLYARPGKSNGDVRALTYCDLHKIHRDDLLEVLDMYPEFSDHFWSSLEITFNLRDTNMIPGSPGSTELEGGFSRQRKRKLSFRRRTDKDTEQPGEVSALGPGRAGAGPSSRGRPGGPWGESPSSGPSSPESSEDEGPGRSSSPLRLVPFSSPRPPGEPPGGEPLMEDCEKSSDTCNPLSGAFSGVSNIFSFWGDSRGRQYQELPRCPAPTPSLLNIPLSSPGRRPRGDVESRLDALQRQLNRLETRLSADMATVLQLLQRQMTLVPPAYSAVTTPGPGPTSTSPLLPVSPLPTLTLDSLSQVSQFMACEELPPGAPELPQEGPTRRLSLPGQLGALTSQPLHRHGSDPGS

| SMILES | hERG current change (%, negative = inhibition) at 10uM |
| --- | --- |
| CCn1c(SCc2ccc(F)cc2)nnc1-c1nn(-c2ccccc2)ccc1=O | -35.1% |
| CS(=O)(=O)N(CC(=O)NCCSCc1c(F)cccc1Cl)c1cccc([N+](=O)[O-])c1 | -15.9% |
| COc1ccccc1N1CCN(C(=O)COc2ccc(Cl)cc2)CC1 | -68.5% |
| O=C(CC(c1ccccc1)c1ccccc1)NCCOCc1ccccc1 | -12.6% |
| COc1cccc(CN2CCN(Cc3cccn3-c3cccnc3)CC2CCO)c1 (stereo not shown) | -71.4% |
| O=[N+]([O-])c1ccccc1-c1cc(-c2ccccc2)cc(-c2ccccc2)[n+]1Cc1ccccc1Cl.[O-][Cl+3]([O-])([O-])[O-] | -78.7% |
| CCNC(=O)CC1C(=O)N(c2cccc(C)c2)C(=O)N1CCC(C)C (stereo not shown) | -75% |
| CCOc1cc(/C=N/Nc2cc(C)nc3ccc(C)cc23)ccc1O | 11.1% |
| COC(=O)c1ccc(CSc2nnc3c(n2)[nH]c2ccccc23)cc1 | -23.1% |
| Cn1ncc2c(N3CCCCC3)nc(NCCCO)nc21 | 11.9% |
| O=S(=O)(c1cccc(-c2cn3cc(Cl)ccc3n2)c1)N1CCOCC1 | -23.1% |
| CCOCCCNC(=O)c1ccc2c(c1)N(CC)C(=O)c1ccccc1S2=O (stereo not shown) | 16.2% |
| CC(C)(C)c1ccc(/C=C/C(=O)NC2=NCCS2)cc1 | 10.5% |
| Cc1c(N2C(=O)c3ccc(Br)cc3C2=O)c(=O)n(-c2ccccc2)n1C | 3.45% |
| O=C(Nc1nc(-c2ccccn2)cs1)c1ccc(Br)s1 | 7.34% |
| COc1ccc(N2CCN(CCCNC(=O)c3cc4sccc4n3C)CC2)cc1 | -70.7% |
| CCCc1ccc(OCC(O)CN2CCc3ccccc3C2)cc1.Cl (stereo not shown) | -71.5% |
| Cl.N=c1sccn1CC(=O)Nc1cc(Cl)ccc1Oc1ccccc1 | -75.2% |
| CC(=O)OCC(=O)NCCCOc1cccc(CN2CCCCC2)c1.Cl | -2.29% |
| O=[N+]([O-])c1ccc(C23CC4CC(CC(O)(C4)C2)C3)cc1 | -37.8% |
| O=C(CCn1c(=O)oc2ccccc21)N1CCN(c2ccccc2F)CC1 | -23.8% |

| SMILES | hERG current change (%, negative = inhibition) at 10uM |
| --- | --- |
| COc1cccc(C(=O)NCCSCc2ccccc2Cl)c1 | -53.2% |
| Cc1ccc(NC(=O)NC(=O)CN2CCC(C(N)=O)CC2)c(C)c1 | 12% |
| CCC(C)c1ccc(S(=O)(=O)N2CCN(C(C)CC(=O)O)CC2)cc1 (stereo not shown) | 3.41% |
| CCN(CC)CCOC(=O)c1ccc(Cl)cc1.Cl | -42.7% |
| Nc1cc(-c2nn[nH]n2)ccc1F | 11.6% |
| CCCCn1c(-c2cccc(C)c2)nc2cc3[nH]c(=O)c(C(C)C)nc3cc21 | 0.235% |
| CCCCNCC(O)(c1ccc(Cl)cc1)c1ccc(Cl)cc1 | -68% |
| Cc1ccc(CNC(=O)c2cccnc2Cl)cc1 | 9.97% |
| Cc1ccccc1OCCNc1cc(N2CC(C)NC(C)C2)ccc1[N+](=O)[O-] (stereo not shown) | -12.3% |
| Cc1c(C(c2ccc(O)cc2)c2c(C)n(C)n(-c3ccccc3)c2=O)c(=O)n(-c2ccccc2)n1C | -7.93% |
| CCOC(=O)CNC(=O)Nc1ccccc1C(=O)OC | 15.1% |
| O=C(c1ccco1)N1CCCN(Cc2nc(-c3ccc4c(c3)OCO4)no2)CC1 | -46.1% |
| O=C(CSC(=S)N1CCOCC1)Nc1nccs1 | -1.54% |
| Cc1ccc(C(C)NC(=O)c2cccnc2)cc1 (stereo not shown) | 11.2% |
| Oc1cccc(Nc2ncnc3ccccc23)c1 | 3.18% |
| Br.O=[N+]([O-])c1ccc(CSC2=NCCN2)cc1 | -15.3% |
| COc1ccc(CCNC(=O)C2CCN(C(=O)c3cccc(Cl)c3)CC2)cc1OC | 11.5% |
| CCC(=O)/C=C1/Sc2ccccc2N1CC | 7.66% |
| CCN(CC(=O)NCc1ccc(F)cc1)C(=O)/C=C/c1ccc(OC)cc1 | -48% |
| ClCC1NCC(c2ccccc2Cl)c2c1[nH]c1ccccc21 (stereo not shown) | 0.482% |
| Cc1cc(C(=O)OCC(=O)N2CCCC2)c2ccccc2n1 | -9.04% |

| SMILES | hERG current change (%, negative = inhibition) at 10uM |
| --- | --- |
| COCCCn1c(=O)c2sccc2n2c(CCCC(=O)NCc3cccc(OC)c3)nnc12 | -6.59% |
| O=C(O)c1ccc(NCc2nc3ccccc3n2Cc2ccccc2)cc1 | -4.61% |
| Cc1nc(N=C(N)N)nc2c(C)cccc12 | 25.2% |
| Cc1cccc2sc(N(CCN(C)C)C(=O)c3cc(Cl)sc3Cl)nc12.Cl | -22.7% |
| CC(=O)Nc1ccc(S(=O)(=O)N2CCN(C(=O)C3COc4ccccc4O3)CC2)cc1 (stereo not shown) | -7.33% |
| CSc1nc2ccccc2cc1/C=C(\C#N)c1cccc(Cl)c1 | 8.2% |
| COc1ccccc1Nc1nc(N)nc(CN2CCN(Cc3ccc4c(c3)OCO4)CC2)n1 | -78.1% |
| COCCNC(=O)c1cccc(OC2CCN(Cc3ccccc3OC(F)F)CC2)c1 | 2.5% |
| CN(Cc1nc2ccc(F)cc2[nH]1)Cc1nc(CC2CC2)no1 | -12.3% |
| C/C(CCc1ccc2c(c1)OCO2)=N\NC(=S)NC(C)C | -59.4% |
| N#Cc1ccc(C2=CC(=O)C[C@H](c3ccc(F)cc3)C2)cc1 | -72.1% |
| COc1ccc(Nc2nc(N3CCN(C)CC3)nc3ccccc23)c(OC)c1 | -75.4% |
| Cc1cccc(NC(=O)CN2CCN(C(=O)c3ccc(OCc4cn5ccccc5n4)cc3)CC2)c1C | -46.5% |
| NC(=O)C1CCN(c2cc(Cl)ccc2[N+](=O)[O-])CC1 | 3.89% |
| COc1ccccc1N1CCN(Cc2ccccc2F)CC1 | -17.6% |
| c1ccc(-c2noc(C3CCC3)n2)nc1 | 4.59% |
| CC(C)OC(=O)CSc1nnc(SCc2cccc3ccccc23)s1 | 7.07% |
| O=C(NCCCc1ccncc1)C1CCC(=O)N(CCc2cccc(F)c2)C1 (stereo not shown) | -51.8% |
| CCc1nc(C)ccc1OCC(=O)N(CC)CC.O.O=C(O)C(=O)O | -30.9% |

Reference: publication PMC4336329 (PLoS ONE, 2015)
